A short description of assay [1]: viability loss in pontine glioma line – cell-based, SU-DIPG-XIII, MIPE5.0, CellTiter-Glo, qHTS, dose response (AID 1347064; cut-off not given, nearly all actives have AC50 up to about 23 µM). The conditions noted are these: CellTiter-Glo ATP luminescence. In general terms: In ATP-based viability assays light output follows the ATP content of the culture.
Assay [2] can be described thus: viability loss in pontine glioma line – cell-based, SU-DIPG-XXV, MIPE5.0, CellTiter-Glo, qHTS, dose response (AID 1347065).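 Further: cells exposed to compound for 48 hours before ATP readout.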 To be noted: CellTiter-Glo ATP luminescence.
The nature of assay [3]: growth inhibition of DIPG cells – cell-based, MIPE5.0 library, qHTS (AID 1347068; cut-off not given, nearly all actives have IC50 up to about 30 µM). The conditions noted are these: SU-DIPG-XXV viability. (In general: Quantitative high-throughput screening tests each substance at several concentrations.)
Assay [4] can be described thus: JHH-DIPG-1 glioma cell viability, MIPE5.0 library, CellTiter-Glo luminescence, qHTS (AID 1347067).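 Further: cells exposed to compound for 48 hours before readout.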 To be noted: JHH-DIPG-1 glioma viability, CellTiter-Glo ATP luminescence.
Assay [5] is described as follows: viability loss with induced miR-34 in A549 – imaging, A549 dox-inducible miR-34, nuclei and caspase counts, primary screen (AID 1347080;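 active means compounds whose cell count with miR-34 switched on is under 0.7 times the count with it off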). The conditions noted are these: A549 miR-34 inducible, Hoechst nuclei count, 48 h.
Assay [6] in a line: MELAS cybrid and Rieske KO viability enhancers – cell-based, MELAS cybrids, Rieske KO mouse fibroblasts, CellTiter-Glo, primary screen (AID 1508586;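 active means mean z-score across replicates of 1.96 or higher in either the MELAS or the Rieske mutant cell line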;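 further: z relative to plate mean and SD of compound and empty wells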). The conditions noted are these: low glucose.
Assay [7] is described as follows: galactose survival enhancers in mitochondrial complex I cybrids – cell-based, galactose medium, ATP luminescence, primary screen (AID 1645843;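 active means z-score of at least 1.8 in each of two replicates, scored against plate mean and spread of sample wells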;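 further: positive z means more ATP and so rescue of galactose-driven cybrid death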). The conditions noted are these: complex I mutant cybrid cells, 72 h, stronger effect = higher value.

The source of these data is PubChem BioAssay.

SMILES strings stand for the structures. “And” between values parts separate entries of the source, which are not always exact repeats. Equal values may be shown once. Inconclusive results are not listed. The source made the active and inactive calls. Unless noted, cut-off not given; nearly all actives show AC50 up to about 26 µM.

A word on the AC50: it is the concentration giving half of the maximal activity seen. For `Cc1cc(-c2cnn3c(NCC4CC(C)(O)C4)cc(Oc4cccnc4)nc23)ccc1C(=O)NC1CC1` (centres undefined), the outcome in assay [1] and in assay [3] was inactive. In addition, the AC50 in assay [2] is 1.48 µM (active).
Regarding `Cc1nnc(C(C)C)n1C1CC2CCC(C1)N2CCC(NC(=O)C1CCC(F)(F)CC1)c1ccccc1` (centres undefined), the call in assay [1], in assay [2], in assay [4] and in assay [3] was inactive. The fold change was 0.913 (inactive) and 0.876 (inactive) in assay [5] (stronger effect = lower value, cell number ratio, induced over uninduced); 0.655 and 0.632 in assay [5] (measured here: relative caspase fold change +Dox/-Dox). Further, the cell count in assay [5] (measured here: total cells with miR-34 induction, stronger effect = lower value) is 8280 and 7990; in assay [5] (measured here: total cells without miR-34 induction) it was 9060 and 9120. Also, the z-score was 0.322 (inactive) and -0.218 (inactive) in assay [6] (MELAS cybrid survival, CellTiter-Glo 48 h, stronger effect = higher value); -0.412 and -0.846 in assay [6] (Rieske KO mouse fibroblast survival, CellTiter-Glo 72 h); 0.505 (inactive) in assay [7].
